Compound activity deposited in PubChem by National Center for Advancing Translational Sciences (NCATS).
Shown are actives, neighbours in structure and some others; about 15% of the full set was active somewhere.
12-LOX inh: ALOX12 (human) lipoxygenase inhibition; actives 1.1% (n = 580,000); Potency, µM (highest dose often 108 µM), usual class: inhibitors; purified 12hLO, xylenol orange hydroperoxide absorbance
Target sequence (P18054 whole entry, looked up): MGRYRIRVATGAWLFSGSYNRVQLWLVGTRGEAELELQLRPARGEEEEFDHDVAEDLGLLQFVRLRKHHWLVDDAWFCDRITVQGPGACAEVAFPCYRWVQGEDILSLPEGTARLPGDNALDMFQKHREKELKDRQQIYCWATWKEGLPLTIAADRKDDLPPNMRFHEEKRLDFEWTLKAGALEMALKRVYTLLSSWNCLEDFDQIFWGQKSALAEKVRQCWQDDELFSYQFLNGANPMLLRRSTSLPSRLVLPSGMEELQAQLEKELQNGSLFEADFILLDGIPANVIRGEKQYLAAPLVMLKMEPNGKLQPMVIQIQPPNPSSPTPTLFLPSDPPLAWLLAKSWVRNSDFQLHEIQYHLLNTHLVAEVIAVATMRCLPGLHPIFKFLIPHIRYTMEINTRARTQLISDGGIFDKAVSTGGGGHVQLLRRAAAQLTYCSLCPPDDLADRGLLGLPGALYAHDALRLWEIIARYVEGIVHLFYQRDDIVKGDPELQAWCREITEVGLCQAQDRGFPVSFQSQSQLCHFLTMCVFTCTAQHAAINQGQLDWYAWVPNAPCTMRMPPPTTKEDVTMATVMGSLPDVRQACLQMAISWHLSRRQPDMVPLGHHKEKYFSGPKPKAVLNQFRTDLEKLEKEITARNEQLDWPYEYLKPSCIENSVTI
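Hydroperoxide product was detected by ferrous iron/xylenol orange as the 573 to 405 nm absorbance ratio. Arachidonic acid at 40 uM (final) was turned over for 30 min at room temperature by 150 nM human 12hLO, pH 7.0 Hepes buffer, after 15 min compound preincubation.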
DT40 TDP1 CPT: growth inhibition of DT40 Tdp1-/-;hTDP1 cells with camptothecin (screen for TDP1 inhibitors); chicken DT40 Tdp1-/-;hTDP1 cells + 20 nM CPT, ATP luminescence, 48 h; Potency, µM (highest dose often 46.2 µM), most hits filed as inhibitors; actives 12% (n = 420,000); AID 686979; further: nearly all actives have a fitted effect of over 55% in size
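Cell growth measured by CellTiter-Glo luminescence after a minimum 48 h, 37 C compound exposure with 20 nM CPT in Tdp1-knockout DT40 cells stably expressing hTDP1, seeded 400/well; qHTS titration format.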
VP16 counter: Gal4-VP16 reporter inhibition counter-screen | Drosophila S2 Gal4-VP16 UAS-luciferase, luminescence, 20 h | Potency, µM (top dose mostly 53.6 µM), actives largely listed as inhibitors | actives 3.5% (n = 310,000) | AID 2546;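 further: Gal4-VP16 expression switched on by copper sulfate through the metallothionein promoter; nearly all actives have a fitted effect of over 50% in size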
TDP1 cell noCPT: qHTS for Inhibitors of human tyrosyl-DNA phosphodiesterase 1 (TDP1): qHTS in cells in absence of CPT | DT40 Tdp1-/- hTDP1 cells, no CPT, ATP luminescence, 48 h | Potency, µM (top dose mostly 46.2 µM), usual class: inhibitors | actives 15% (n = 420,000) | AID 686978, 2013; further: nearly all actives have a fitted effect of over 55% in size
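Camptothecin absent (DMSO only). Human TDP1-complemented DT40 knockout cells, 400 cells/well, 37 °C for minimum 48 hr; ATP measured via CellTiter-Glo, 30 min dark incubation, luminescence.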
ELG1 DNA repair: ELG1-dependent DNA repair inhibition; Potency, µM (top dose mostly 46.1 µM), actives largely listed as inhibitors; actives 2.3% (n = 330,000); AID 504467; HEK293T ELG1-luciferase reporter, luminescence, 16 h; DNA damage induced by 5-fluorouridine; further: nearly all actives have a fitted effect of over 55% in size
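In this reporter screen, reduction of luminescence relative to DMSO vehicle indicated activity. Compounds and 5-fluorouridine were added together to 2,000 cells per well, incubated for 16 hr at 37 °C, then developed with ONE-Glo.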
RORgamma inh: ROR gamma (mouse) transcription inhibition; P51450; Drosophila S2 Gal4-RORgamma UAS-luciferase reporter, 20 h; Potency, µM (series often up to 53.6 µM), hits mostly inhibitors; actives 5.4% (n = 310,000); further: nearly all actives have a fitted effect of over 60% in size
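A Gal4/UAS one-hybrid system in insect cells: metallothionein-promoter Gal4–ROR gamma fusion plus Photinus luciferase reporter. Copper sulfate 700 uM final, 20 hr ambient incubation, luminescent detection after 10 min with reagent.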
Each line names hits and unclear results; the compound was inactive in the other large screens. The call rests on the fitted dose curve; in most records, active means well fitted curve in the direction sought with a large enough effect; inconclusive means small, poorly fitted or top-dose-only effect, or another doubt; inactive means no such curve, though single readings can be large; an effect the other way counts as inactive or inconclusive.

COc1ccc(/C=N/NC(=O)CC#N)cc1Oc1nc(Cl)ncc1F	TDP1 cell noCPT inconclusive
CC(C)C1=NOC2(CCN(Cc3ccc(Cl)cc3)CC2)C1	none (no result: DT40 TDP1 CPT, VP16 counter, TDP1 cell noCPT, ELG1 DNA repair, RORgamma inh)
CC(=O)Nc1sc2c(c1-c1nc3ccccc3s1)CN(C(C)C)CC2	ELG1 DNA repair inconclusive (no result: DT40 TDP1 CPT, VP16 counter, TDP1 cell noCPT, RORgamma inh)
Cc1oc2cc(O)cc(C)c2c(=O)c1-c1cnn(-c2ccccc2)c1	DT40 TDP1 CPT inconclusive, TDP1 cell noCPT inconclusive
CC(=O)Nc1ccc(Nc2nc(-c3ccccc3)nc3ccccc23)cc1	DT40 TDP1 CPT 18µM, VP16 counter 13µM, TDP1 cell noCPT 23µM, ELG1 DNA repair inconclusive
COc1cc(NC(=O)Nc2cccc(-c3noc(C)n3)c2)cc(OC)c1OC	DT40 TDP1 CPT inconclusive, TDP1 cell noCPT 23µM (no result: VP16 counter, ELG1 DNA repair, RORgamma inh)
O=C(Nc1cccc(O)c1)c1cc(-c2cccs2)on1	12-LOX inh inconclusive, DT40 TDP1 CPT inconclusive, VP16 counter 3.5µM, TDP1 cell noCPT inconclusive, ELG1 DNA repair inconclusive, RORgamma inh 2µM
COC(=O)c1ccc2nc(NC(=O)C(C)(C)C)sc2c1	DT40 TDP1 CPT inconclusive, VP16 counter 7.08µM, TDP1 cell noCPT inconclusive, ELG1 DNA repair inconclusive, RORgamma inh 2µM
COc1ccc(C(O)c2nc3ccccc3s2)cc1 (configuration not stated)	none (no result: 12-LOX inh, DT40 TDP1 CPT, TDP1 cell noCPT)
Cc1ccc(CN2CC(C(=O)NC3CCCC(C)C3C)CC2=O)cc1 (configuration not stated)	DT40 TDP1 CPT 18µM, TDP1 cell noCPT inconclusive (no result: VP16 counter, RORgamma inh)
Cn1ncc(N2CCCC(CC(=O)N3CCSCC3)C2)cc1=O (configuration not stated)	none (no result: DT40 TDP1 CPT, VP16 counter, TDP1 cell noCPT, ELG1 DNA repair, RORgamma inh)
Cc1ccc(NC(=O)c2ccc3ccccc3n2)cc1S(=O)(=O)N(C)C	DT40 TDP1 CPT inconclusive, TDP1 cell noCPT 11.6µM, ELG1 DNA repair inconclusive
O=c1[nH]c2ccccc2nc1/C=C(\O)C(F)F	none
COc1cccc(-c2cc(C(=O)Nc3cccc(O)c3)no2)c1	DT40 TDP1 CPT inconclusive, VP16 counter 2.5µM, ELG1 DNA repair inconclusive, RORgamma inh 0.89µM
COc1ccc(OC)c(C(=O)/C=C/c2cccnc2)c1	12-LOX inh inconclusive, DT40 TDP1 CPT inconclusive, VP16 counter 2.8µM, TDP1 cell noCPT 12µM, ELG1 DNA repair inconclusive, RORgamma inh 7.9µM
CCc1ccc(NS(=O)(=O)c2ccc3[nH]cc(C(=O)N(C)Cc4ccco4)c(=O)c3c2)cc1	12-LOX inh inconclusive, DT40 TDP1 CPT inconclusive, TDP1 cell noCPT 14.6µM
CC1(C)NC(=O)N(CC(=O)N2CCN(S(=O)(=O)c3cc(Cl)ccc3Cl)CC2)C1=O	none (no result: VP16 counter, RORgamma inh)
Cc1cc(Cl)cc(C)c1OCC(=O)NCCc1nnc2ccccn12	none (no result: DT40 TDP1 CPT, VP16 counter, TDP1 cell noCPT, ELG1 DNA repair, RORgamma inh)
Cc1cccc(OCCNc2nc3c(c(=O)n(C)c(=O)n3C)n2C)c1	12-LOX inh inconclusive, DT40 TDP1 CPT 16µM, TDP1 cell noCPT 16µM
Cc1ccc2[nH]c(O)c(N=NC(=O)CCc3ccccc3)c2c1Br	DT40 TDP1 CPT 16µM, TDP1 cell noCPT inconclusive, ELG1 DNA repair inconclusive
C[N+](C)(C)CCOC(c1ccccc1)c1ccccc1	none (no result: DT40 TDP1 CPT, VP16 counter, TDP1 cell noCPT, ELG1 DNA repair, RORgamma inh)
O=C(NCCN1C(=O)S/C(=C\c2ccc(F)cc2)C1=O)C1CCN(S(=O)(=O)c2cccs2)CC1	DT40 TDP1 CPT 11.6µM, VP16 counter inconclusive, TDP1 cell noCPT 10.3µM, RORgamma inh inconclusive
CCOC(=O)c1c(C)oc2nc(C)nc(N3CCN(c4ccc(C(C)=O)cc4)CC3)c12	DT40 TDP1 CPT 5.8µM, TDP1 cell noCPT 2.91µM (no result: VP16 counter, ELG1 DNA repair, RORgamma inh)
O=C1COCC2(CN(c3ccc(C(F)(F)F)cn3)C2)CN1c1ccccc1F	none (no result: DT40 TDP1 CPT, VP16 counter, TDP1 cell noCPT, ELG1 DNA repair, RORgamma inh)
COc1cc(N(C)C)c(OC)cc1/C=C1\Cc2ccccc2C1=O	DT40 TDP1 CPT inconclusive, TDP1 cell noCPT 11.2µM (no result: 12-LOX inh, VP16 counter, ELG1 DNA repair, RORgamma inh)
CN1CCc2c(sc3c2C(=O)NC(c2ccccn2)N3)C1 (configuration not stated)	none
COC(=O)C1=CN(CC(=O)Nc2ccc(C(C)C)cc2)S(=O)(=O)N=C1C	none (no result: DT40 TDP1 CPT, VP16 counter, TDP1 cell noCPT, ELG1 DNA repair, RORgamma inh)
O=C(O)c1ccc2c(c1)N(Cc1ccccc1)C(=O)c1ccccc1S2	none
